Measurements published in PubChem BioAssay AID624139 (Broad Institute, 2012).
Among all 17,000 compounds or so, about 220 (1.3%) were called active.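 How the source made its calls: active means spot fluorescence over background significantly raised, with a chance value under 7% in all four replicate spots of the compound; inactive means the rest.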 Only a selection was taken, and actives are over-represented in it overall.

Molecular target: Nuclear factor NF-kappa-B p105 subunit (Homo sapiens) (UniProt P19838)
Sequence (P19838 1-433 limits assumed): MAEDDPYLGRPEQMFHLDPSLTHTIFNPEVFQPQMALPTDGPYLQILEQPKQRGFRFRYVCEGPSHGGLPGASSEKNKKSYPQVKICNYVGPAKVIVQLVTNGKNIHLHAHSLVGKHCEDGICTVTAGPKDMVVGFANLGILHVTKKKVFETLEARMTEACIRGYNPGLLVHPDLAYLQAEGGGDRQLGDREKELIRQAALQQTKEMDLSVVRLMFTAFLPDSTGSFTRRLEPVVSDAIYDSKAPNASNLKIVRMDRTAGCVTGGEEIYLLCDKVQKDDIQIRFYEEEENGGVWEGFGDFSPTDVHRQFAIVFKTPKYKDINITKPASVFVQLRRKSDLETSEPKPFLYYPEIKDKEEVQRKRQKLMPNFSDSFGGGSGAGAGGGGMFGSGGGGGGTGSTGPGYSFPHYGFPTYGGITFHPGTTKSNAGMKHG
Assay: binders of NF-kB p50 subunit, primary screen, biochemical, small molecule microarray, anti-His fluorescence (AID 624139);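 further: probe protein is his-tagged human p50 processed subunit at 1 µg/ml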
Conditions: anti-His fluorescence binding

Q: `C[C@@H]1CCCCO[C@H](CN(C)S(=O)(=O)c2cccs2)[C@@H](C)CN([C@@H](C)CO)C(=O)c2cc(NC(=O)Nc3ccc4c(c3)OCO4)ccc2O1` was tested. Which outcome did it give?
A: inactive

Q: `CCOc1ccc(-c2cn(S(=O)(=O)c3cccc4nsnc34)nc2N)cc1` was tested. Which outcome did it give?
A: inactive

Q: Which outcome does the source give for `C[C@H](CO)N1C[C@H](C)[C@@H](CN(C)C(=O)Nc2cccc3ccccc23)Oc2c(NS(=O)(=O)c3ccccc3)cccc2C1=O` here?
A: inactive

Q: For `C[C@@H]1CN([C@H](C)CO)C(=O)c2cccc(NC(=O)Nc3ccccc3)c2O[C@@H]1CN(C)C(=O)NC1CCCCC1`, which outcome is on record?
A: inactive

Q: Which outcome does the source give for `C[C@@H]1CN([C@@H](C)CO)C(=O)c2cc(NS(=O)(=O)c3cn(C)cn3)ccc2O[C@@H](C)CCCCO[C@H]1CN(C)S(=O)(=O)c1cn(C)cn1` here?
A: inactive

Q: For `CC(C)NC(=O)N(C)C[C@H]1OCCCC[C@H](C)Oc2ccc(NC(=O)CCC(F)(F)F)cc2C(=O)N([C@H](C)CO)C[C@H]1C`, which outcome is on record?
A: inactive

Q: Which outcome does the source give for `C[C@H](CO)N1C[C@H](C)[C@@H](CN(C)C)Oc2ccc(N(C)C)cc2C1=O` here?
A: inactive

Q: How did the outcome turn out when `CC(C)NC(=O)Nc1ccc2c(c1)C(=O)N([C@H](C)CO)C[C@H](C)[C@H](CN(C)C(=O)CCC(F)(F)F)OCCCC[C@H](C)O2` was run?
A: inactive

Q: How did the outcome turn out when `COc1ccc(CN(C)C[C@H]2Oc3ccc(NC(=O)CCN4CCOCC4)cc3C(=O)N([C@@H](C)CO)C[C@H]2C)cc1` was run?
A: inactive

Q: For `COc1ccc(NC(=O)N(C)C[C@@H]2OCCCC[C@@H](C)Oc3ccc(N(C)C)cc3C(=O)N([C@H](C)CO)C[C@@H]2C)cc1`, which outcome is on record?
A: inactive

Q: Which outcome does the source give for `C[C@H](CO)N1C[C@H](C)[C@H](CN(C)Cc2ccncc2)Oc2ccc(NC(=O)Nc3ccc(F)cc3)cc2C1=O` here?
A: inactive

Q: How did the outcome turn out when `C[C@H]1CCCCO[C@H](CN(C)C)[C@@H](C)CN([C@@H](C)CO)C(=O)c2cc(NC(=O)CCCN(C)C)ccc2O1` was run?
A: inactive

Q: `C[C@@H]1CCCCO[C@H](CN(C)C(=O)C2CCCCC2)[C@@H](C)CN([C@@H](C)CO)C(=O)c2cc(NC(=O)Nc3ccccc3)ccc2O1` was tested. Which outcome did it give?
A: active

Q: Which outcome does the source give for `COc1cc(/C=C/C(=O)NCCc2ccc(O)cc2)ccc1O` here?
A: inactive

Q: `C[C@@H]1CN([C@H](C)CO)C(=O)Cc2cc(NC(=O)C3CC3)ccc2O[C@H]1CN(C)Cc1ccc2c(c1)OCO2` was tested. Which outcome did it give?
A: inactive

Q: How did the outcome turn out when `C[C@@H]1CCCCO[C@@H](CN(C)Cc2ccccc2)[C@H](C)CN([C@H](C)CO)C(=O)c2cc(NS(=O)(=O)c3cccs3)ccc2O1` was run?
A: inactive

Q: Which outcome does the source give for `CO[C@H]1O[C@H](CO)[C@@H](OC(=O)Nc2ccccc2)[C@H](OC(=O)Nc2ccc3c(c2)OCO3)[C@H]1OC(=O)Nc1ccc2c(c1)OCO2` here?
A: inactive

Q: How did the outcome turn out when `C[C@@H]1CN([C@@H](C)CO)C(=O)c2cccc(NC(=O)Nc3ccc(F)cc3)c2O[C@H]1CN(C)C(=O)Nc1ccc(F)cc1` was run?
A: inactive

Q: Which outcome does the source give for `COc1cccc(OC)c1C(=O)NC(=S)NCc1ccco1` here?
A: inactive

Q: With `C[C@@H]1CN([C@H](C)CO)C(=O)c2cc(NC(=O)C3CC3)ccc2O[C@@H]1CN(C)C` as the compound, how does the outcome read?
A: inactive

Q: For `C[C@@H]1CCCCO[C@H](CN(C)C(=O)CCCN(C)C)[C@@H](C)CN([C@@H](C)CO)C(=O)c2cc(NC(=O)c3ccncc3)ccc2O1`, which outcome is on record?
A: inactive

Q: `C[C@@H]1CCCCO[C@@H](CN(C)C(=O)Cc2ccccc2)[C@H](C)CN([C@@H](C)CO)C(=O)c2cc(NC(=O)Nc3ccc(F)cc3)ccc2O1` was tested. Which outcome did it give?
A: active

Q: With `CC(C)NC(=O)N(C)C[C@H]1OCCCC[C@H](C)Oc2ccc(NC(=O)CCC(F)(F)F)cc2C(=O)N([C@@H](C)CO)C[C@@H]1C` as the compound, how does the outcome read?
A: inactive

Q: `C#Cc1ccc([C@H]2C=C(C(=O)O)O[C@@H](OCC)[C@@H]2CCCO)cc1` was tested. Which outcome did it give?
A: inactive

Q: How did the outcome turn out when `CC(C)NC(=O)N(C)C[C@H]1OCCCC[C@H](C)Oc2ccc(NC(=O)CCCN(C)C)cc2C(=O)N([C@@H](C)CO)C[C@H]1C` was run?
A: inactive

Q: Which outcome does the source give for `C[C@@H]1CN([C@H](C)CO)C(=O)c2cccc(NS(=O)(=O)c3ccc(Cl)cc3)c2O[C@@H]1CN(C)C(=O)Nc1cccc2ccccc12` here?
A: inactive

Q: With `O=C(CS(=O)(=O)c1ccccc1)Nc1ccc2c(c1)OCCO2` as the compound, how does the outcome read?
A: inactive

Q: `C[C@@H]1CN([C@@H](C)CO)C(=O)c2cc(NS(=O)(=O)c3ccccc3)ccc2O[C@@H](C)CCCCO[C@H]1CN(C)C(=O)C1CCCCC1` was tested. Which outcome did it give?
A: inactive

Q: How did the outcome turn out when `C[C@@H]1CN([C@@H](C)CO)C(=O)Cc2cc(NC(=O)Cc3ccccc3)ccc2O[C@H]1CN(C)Cc1ccc(C(=O)O)cc1` was run?
A: inactive

Q: With `C[C@@H]1CCCCO[C@H](CN(C)C(=O)Nc2ccccc2)[C@H](C)CN([C@H](C)CO)C(=O)c2cc(NC(=O)Nc3ccccc3)ccc2O1` as the compound, how does the outcome read?
A: inactive

Q: For `COc1ccc(CN(C)C[C@@H]2Oc3ccc(NC(=O)c4ccncc4)cc3CC(=O)N([C@H](C)CO)C[C@H]2C)cc1`, which outcome is on record?
A: inactive

Q: For `S=C(NCc1ccco1)N1CCN(c2ncccn2)CC1`, which outcome is on record?
A: inactive

Q: Which outcome does the source give for `C[C@@H]1CN([C@H](C)CO)C(=O)Cc2cc(NC(=O)C3CC3)ccc2O[C@H]1CN(C)Cc1ccc(Cl)c(Cl)c1` here?
A: active

Q: How did the outcome turn out when `N#Cc1c(SCC(=O)Nc2ccccc2)ncc2cc3ccccc3nc12` was run?
A: inactive

Q: With `Cc1ccc(S(=O)(=O)NCC(=O)N2CCN(c3ccccn3)CC2)cc1` as the compound, how does the outcome read?
A: inactive

Q: `Cc1noc(C)c1S(=O)(=O)Nc1ccc2c(c1)C(=O)N([C@H](C)CO)C[C@@H](C)[C@H](CN(C)C(=O)NC(C)C)OCCCC[C@@H](C)O2` was tested. Which outcome did it give?
A: inactive

Q: `C[C@@H]1CCCCO[C@@H](CN(C)Cc2ccc(Cl)c(Cl)c2)[C@@H](C)CN([C@@H](C)CO)C(=O)c2cc(NS(C)(=O)=O)ccc2O1` was tested. Which outcome did it give?
A: inactive

Q: For `C[C@@H]1CCCCO[C@H](CN(C)C)[C@@H](C)CN([C@H](C)CO)C(=O)c2cc(N(C)C)ccc2O1`, which outcome is on record?
A: inactive
